As usually defined, the inhibition is the relative decrease from the control value, in per cent.

Where “and” joins values, the source holds several entries; their conditions need not be identical. Equal entries are not always repeated. The campaign covered roughly 5,600 compounds. About 150 (2.7%) showed an effect of 50% or more. The entries come from a sample that favours strong results as a whole. Residues, ends and D or L forms follow the SMILES beside them.

Test [1] has as its target T1, Protein deacetylase HDAC6 (Homo sapiens) (UniProt Q9UBN7).
T1 sequence (whole entry): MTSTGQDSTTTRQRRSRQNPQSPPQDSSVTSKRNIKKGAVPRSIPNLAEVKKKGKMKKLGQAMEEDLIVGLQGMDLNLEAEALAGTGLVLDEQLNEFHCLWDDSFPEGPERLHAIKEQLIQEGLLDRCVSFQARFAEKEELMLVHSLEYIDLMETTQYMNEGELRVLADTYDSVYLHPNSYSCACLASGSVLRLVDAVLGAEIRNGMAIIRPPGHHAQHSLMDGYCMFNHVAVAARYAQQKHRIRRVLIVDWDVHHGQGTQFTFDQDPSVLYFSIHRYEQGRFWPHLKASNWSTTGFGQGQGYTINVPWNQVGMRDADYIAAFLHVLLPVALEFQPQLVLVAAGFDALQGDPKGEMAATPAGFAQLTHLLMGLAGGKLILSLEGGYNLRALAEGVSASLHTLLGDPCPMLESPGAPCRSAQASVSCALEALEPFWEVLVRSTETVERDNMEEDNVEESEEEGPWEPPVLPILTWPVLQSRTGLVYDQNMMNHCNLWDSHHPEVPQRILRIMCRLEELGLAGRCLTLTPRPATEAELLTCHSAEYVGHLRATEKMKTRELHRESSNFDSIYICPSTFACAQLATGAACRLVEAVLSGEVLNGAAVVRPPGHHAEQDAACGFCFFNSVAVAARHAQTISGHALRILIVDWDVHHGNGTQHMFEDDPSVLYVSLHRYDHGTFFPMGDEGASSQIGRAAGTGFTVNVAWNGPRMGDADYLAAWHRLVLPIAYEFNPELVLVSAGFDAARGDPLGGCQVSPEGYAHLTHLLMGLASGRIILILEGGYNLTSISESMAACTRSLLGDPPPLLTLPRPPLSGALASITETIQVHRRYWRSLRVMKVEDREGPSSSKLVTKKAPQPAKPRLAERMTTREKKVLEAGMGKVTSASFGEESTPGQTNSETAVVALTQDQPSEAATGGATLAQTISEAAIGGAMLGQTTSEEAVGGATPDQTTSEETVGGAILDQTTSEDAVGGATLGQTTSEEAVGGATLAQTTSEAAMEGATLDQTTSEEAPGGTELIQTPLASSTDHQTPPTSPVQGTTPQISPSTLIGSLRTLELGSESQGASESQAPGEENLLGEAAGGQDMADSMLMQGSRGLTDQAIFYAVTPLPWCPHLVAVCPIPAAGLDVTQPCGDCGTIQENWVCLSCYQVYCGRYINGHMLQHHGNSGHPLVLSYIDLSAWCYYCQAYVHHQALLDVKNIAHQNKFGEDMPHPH
Conditions: at 10 µM.

Test [2] concerns the target Protein deacetylase HDAC6 (Homo sapiens) (UniProt Q9UBN7). Conditions: at 10 µM. The source holds these as a separate data set.

Regarding `CC(=O)Oc1ccccc1C(=O)Nc1ncc([N+](=O)[O-])s1`, the inhibition in test [1] turned out to be 98.3%. Same read-out and setting: for `Cc1cn2nc([C@@H]3CCCCN3C(=O)c3cc(Cl)ccc3NS(C)(=O)=O)cc2nc1N1CC[C@H](N)C1` the value was -2.52%; for `C#CC1(OCC(O)CN2CCN(c3cccc(C(F)(F)F)c3)CC2)CCCCC1` (centres undefined), 3.19%. As to `CN(C)c1nc(N)c(C(=O)Nc2cccnc2)nc1Cl`, the inhibition in test [1] was 80.9%. Still for that read-out and setting: then `Cc1nc(NS(=O)(=O)c2ccc(N)cc2)oc1C`, with 32.6%; and `O=C(CCBr)N1CC[N+]2(CC1)CC[N+]1(CCN(C(=O)CCBr)CC1)CC2`, with 0.06%; and `CO/N=C(\C(=O)N[C@@H]1C(=O)N2C(C(=O)O)=C(C)CS[C@H]12)c1csc(N)n1`, with 1.72%. Same read-out and setting: for `CC(C)C(=O)SCCCCC[C@H](NC(=O)OC(C)(C)C)C(=O)NC12CC3CC(CC(C3)C1)C2` the value was 52.4%; for `NC[C@H]1O[C@H](O[C@H]2[C@H](O[C@@H]3O[C@H](CO)[C@@H](O)[C@H]3O)[C@@H](O)[C@H](N)C[C@@H]2N)[C@H](N)[C@@H](O)[C@@H]1O`, -5.95% and -3.47%. Same read-out and setting: for `CC1(C)[C@@H]2C[C@H]1[C@@](C)(O)[C@@H](O)C2` the value was -1.04%. In the case of `O=C(/C=C/c1ccccc1)NC(NC(=S)Nc1cccc2cccnc12)C(Cl)(Cl)Cl` (centres undefined), in test [1], the inhibition came to 3.55%.

Turning to `CN1C(=O)N(c2cc(Cl)cc(Cl)c2)C(=O)[C@@]1(C)Cc1ccc(Br)cc1`, the inhibition in test [1] was -0.75%. On the same count and under the same terms, then `CC(=O)N1CCC[C@H]1C(=O)N[C@@H](Cc1cnc[nH]1)C(=O)N[C@@H](CO)C(=O)N[C@@H](CS)C(=O)N[C@@H](CC(N)=O)C(N)=O` (Ac-PHSCN-NH2), with -4.4%; and `C=CC(=O)N1CCC[C@@H](n2nc(-c3ccc(Oc4ccccc4)cc3)c3c(N)ncnc32)C1`, with 51%; and `O=C(O)c1cc(O)c(O)c(O)c1`, with -7.85%. Same read-out and setting: for `O=C(NCc1ccc(OC(F)(F)F)cc1)C1c2ccccc2C(=O)N1C1CCOCC1` (centres undefined) the value was 1.11%. On to `COc1cccc(-n2nc(C(=O)O)cc2-c2ccc(C3CCCCC3)c(Cl)c2)c1`, for which the inhibition in test [1] stood at 1.57%. With `O=C(O)CC1CC(c2ccccc2)=NO1` (centres undefined), the inhibition in test [1] was -4.54%. Same read-out and setting: for `Cc1cc(O)cc2c1O[C@@](C)(CCC[C@@H](C)CCC[C@@H](C)CCCC(C)C)CC2` the value was -3.19%; for `CC[C@H](NC(=O)c1c(O)c(-c2ccccc2)nc2ccccc12)c1ccccc1`, 2.06%. On the same count and under the same terms, then `Cn1c(COc2ccc(CC3SC(=O)NC3=O)cc2)nc2ccccc2c1=O` (centres undefined), with 6.76%.

For the compound SATRAPLATIN, CHEMBL3833367, the inhibition in test [2] is -6.7%.

Regarding `O=C(NNc1ccccc1)c1ccncc1`, the inhibition in test [1] amounted to -5.35%.

For the compound `COc1cc(OC)c(/C=C2/C(=O)Nc3ccccc32)c(OC)c1`, the inhibition in test [1] worked out at -2.63%. The same measure, in the same setting: then `O=C(N[C@H](Cc1ccccc1)C(=O)O)c1sc2cc(F)ccc2c1Cl`, with -0.15%; and `CCOC(=O)C1=C(N)Oc2ccc(Br)cc2[C@H]1[C@H](C#N)C(=O)OCC`, with 13.4%.

For `COCCN1CCN(Cc2ccc(-c3n[nH]c4c3C(=O)c3c(NC(=O)NN5CCOCC5)cccc3-4)cc2)CC1`, in test [1], the inhibition was -4.17%. On the same count and under the same terms, then `CCCSc1ccc2[nH]c(NC(=O)OC)nc2c1`, with 41.8%; and `Cc1nc2ccc(-n3ncc(C(=O)c4cc5ccccc5[nH]4)c3N)cc2[nH]1`, with 95.7%; and `CCCCC/C=C\C/C=C\CCCCCCCC(=O)NCCCC(=O)O`, with 3.98%. Same read-out and setting: for `CC(C)CCC[C@@H](C)[C@H]1CC[C@H]2[C@@H]3CCC4=CC(=NO)CC[C@]4(C)[C@H]3CC[C@]12C` the value was 4.46%; for `CN(C)c1ccc(C(=O)NCCCCCCC(=O)NO)cc1`, 97.6%. Same read-out and setting: for `Cc1[nH]c(/C=C2\C(=O)Nc3ccc(F)cc32)c(C)c1C(=O)NCCN1CCCC1` the value was 2.96%.

On to `N#Cc1cnc2c(Cl)cc(NCc3cn(CCN4CCCCCC4)nn3)cc2c1Nc1ccc(F)c(Cl)c1`, for which the inhibition in test [1] worked out at -2.34%.

Turning to `Cc1ccc(-c2nn(C(C)(C)CNC(=O)c3ncccc3C)c3ncnc(N)c23)cc1`, the inhibition in test [1] was 6.88%. Same read-out and setting: then `NC(=O)c1ccc(F)c2c1C[C@@H](N(C1CCC1)C1CCC1)CO2`, with -7.93%; and `c1cc(-c2cnn3cc(-c4ccc(OCCN5CCCCC5)cc4)cnc23)ccn1`, with 60.7%; and `O=C(Nc1cnc(Cl)nc1)c1ccc(F)c(F)c1`, with -4.2%.

Consider `O=C(O)c1ccc2c(c1)C(=O)N(c1cccc(Oc3ccc([N+](=O)[O-])cc3)c1)C2=O`, for which, in test [1], the inhibition came to 23.5%. The same measure, in the same setting: for `CN(C)CCCSc1ccccc1NC(=O)/C=C/c1ccccc1` the value was 92.4%; for `Cc1c(NC(=O)c2cc3c(s2)CCCC3)cccc1-c1cn(C)c(=O)c(Nc2ccc(C3C(=O)N(C)CCN3C)cc2)n1` (racemic), -2.69%. Same read-out and setting: then `O=C(Nc1ccc(S(=O)(=O)Nc2ccccc2Cl)c(Cl)c1)c1ccccn1`, with 13.9%; and `C=CC(=O)N1CCC[C@@H](n2c(=O)n(-c3ccc(Oc4ccccc4)cc3)c3c(N)ncnc32)C1`, with 6.07%. As to `Nc1ncnc2c1c(-c1ccc(Oc3ccccc3)cc1)nn2C1CCCC1`, the inhibition in test [1] was -1.59%.

For the origin of these results see ChEMBL document CHEMBL4808148, “HDAC6 screening dataset using tau-based substrate in an enzymatic assay yields selective inhibitors and activators” (2021).
